From PubChem BioAssay
Sampled rows, rich in hits. Any-hit rate of the full collection: about 2.4%.
D2 ag-1 = agonists of human D2 dopamine receptor; 0.53% of 340,000 active; activation, % at 2 µM; HEK293 T-REx D2 cells, calcium flux agonist mode; P14416;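 active = activation over 3 SD above normal in the single-dose calcium agonist read, cut at about 30% in these data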; note: 0% is about no effect
Target sequence (P14416 whole entry, looked up): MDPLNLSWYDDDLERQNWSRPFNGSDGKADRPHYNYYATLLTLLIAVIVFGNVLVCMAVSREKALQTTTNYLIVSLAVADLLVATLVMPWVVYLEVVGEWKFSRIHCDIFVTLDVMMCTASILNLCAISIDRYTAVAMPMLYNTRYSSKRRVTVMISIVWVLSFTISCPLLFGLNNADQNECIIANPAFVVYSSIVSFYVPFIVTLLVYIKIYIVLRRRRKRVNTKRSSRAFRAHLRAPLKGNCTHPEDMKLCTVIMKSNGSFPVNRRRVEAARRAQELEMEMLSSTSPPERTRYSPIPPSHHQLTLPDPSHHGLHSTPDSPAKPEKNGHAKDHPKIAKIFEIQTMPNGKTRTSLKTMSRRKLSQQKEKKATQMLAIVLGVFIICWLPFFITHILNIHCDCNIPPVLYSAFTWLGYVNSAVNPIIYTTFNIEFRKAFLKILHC
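HEK293 Trex D2 cells, tetracycline-induced, o/n 30 C 5% CO2; no-wash Ca dye, RT 30–90 min; 10-cycle baseline, 23 nl cpd added, kinetic Ca read 180 s; agonist hits = positive Ca response.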
D2 ag-2 = activates the human D2 dopamine receptor; P14416; DiscoveRx PathHunter D2 beta-arrestin, luminescence, 90 min; 100% = 57 uM dopamine signal; activation, % (test concentration not listed); 0.084% of 360,000 active; AID 624465; in the data active = activation above about 40%
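DiscoveRx PathHunter D2 beta-arrestin cells (2,100/well) attached overnight, then compound-stimulated 90 min at 37 C in HBSS/10 mM HEPES/0.1% Tween-20 buffer; beta-galactosidase complementation read by luminescence after 1 h at ambient temperature. Dopamine 57 uM final (EC100) as control.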
D2 PAM-1 = human D2 receptor positive allosteric modulation; P14416; DiscoveRx D2 beta-arrestin cells, luminescence, 90 min; 100% = 57 uM dopamine signal; potentiation, % (no concentration beside the values); 0.23% of 360,000 active; AID 624464; in the data active = potentiation above about 50%
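PathHunter D2 cells, attached overnight at 37 deg C, received compound in DMSO plus dopamine at EC20 (50 nM final) for 90 min at 37 deg C. Beta-arrestin recruitment was read as luminescence after 1 h with detection reagent at ambient temperature.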
D2 PAM-2 = positively modulates the human D2 dopamine receptor allosterically. P14416. HEK293 T-REx D2, calcium flux, EC20 dopamine potentiation. potentiation, % at 10 µM. 0.34% of 340,000 active. AID 485347;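 active = potentiation over 3 SD above the plate norm, cut at about 30% in these data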; note: 0% is about no effect
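Cells plated with tetracycline inducer and held overnight at 30 C; calcium dye loaded 30–90 min at room temperature; baseline taken, compound added and read 180 s; EC20 dopamine then added and read 180 s.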
D2 antagonist = antagonizes the human D2 dopamine receptor; HEK293 TREx D2 cells, calcium flux, dopamine EC80; P14416; inhibition, % at 10 µM; AID 485344; 2% of 340,000 active; in the data active = inhibition above about 30%; inactive = below that, where a call was filed; note: 0% is about no effect
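Calcium flux kinetic readout in an inducible HEK293 TREx D2 line plated overnight at 30 C. After 180 s compound exposure, an EC80 dopamine challenge follows with another 180 s kinetic read to detect antagonism.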
* = called active by the depositor; ? = inconclusive; · = no result shown.

SMILES	D2 ag-1	D2 ag-2	D2 PAM-1	D2 PAM-2	D2 antagonist
CCN(CC)c1ccc2cc(C(=O)NCc3ccc(F)cc3)c(=N)oc2c1	46*	·	·	-9	2
COc1ccc(NC(=O)CSc2[nH]c(=O)cc(C)c2C#N)cc1OC	0	-1	0	11	34*
COc1ccc(C(=O)Nc2cc(S(=O)(=O)c3ccc(Cl)cc3)c(O)c(C)c2C)cc1	0	·	·	25	·
C=C(C)C(=O)Nc1cccc(C2=NOC3(C2)C[C@@H](C(N)=O)N(C(=O)c2ccc(OC)cc2)C3)c1 (stereo not given in full)	0	-2	-6	-6	8
Cc1ccc(NC(=O)C2CCCN(S(=O)(=O)c3cn(C(C)C)cn3)C2)c(C)c1 (stereo not given)	1	·	·	8	·
Cc1cc(C)c(C#N)c(N2CCN(S(=O)(=O)Cc3ccccc3)CC2)n1	-2	-6	-6	12	-13
COc1ccc2c(c1)c1nc3ccccc3nc1n2CCn1c(=O)oc2ccccc21	0	-3	-8	-1	34*
Cc1cc(C)c2cc(C(=O)Nc3ccc(C)c(F)c3)[nH]c2c1	0	3	-35	-27	39*
Cc1ccc(/C(N)=N/OC(=O)N2c3ccccc3Sc3ccccc32)cc1	·	?	101*	·	·
CCN(c1ccccc1C(=O)O)S(=O)(=O)c1cccc2nsnc12	-1	-1	1	14	31*
COc1cc(/C=C2/C(=O)CNC2=O)ccc1O	37*	-1	-1	-18	3
Cc1ccc(NC(=O)CC2S/C(=N/N=C/c3ccco3)NC2=O)cc1Cl (stereo not given)	1	0	-9	-2	33*
Cc1ccc(C(C)C)c(OCc2nn(CC(=O)c3ccc(Cl)cc3)c3[n+]2CCCCC3)c1	1	-12	-23	-28	33*
CCCCSCCCNC(=O)c1cn(C)c2ccc(S(=O)(=O)N3CCCCCC3)cc2c1=O	0	·	·	1	·
N#CC1=C(N)S[C@H](C(=O)C23CC4CC(CC(C4)C2)C3)[C@H]1c1ccncc1	1	5	14	31*	4
COc1ccc2[nH]c3c(c2c1)CCN1C(=O)N([C@@H](C)C(=O)NCc2ccccc2)C(=O)[C@]31C	36*	-3	-18	1	10
O=C(NNC(=O)c1ccccc1Cl)c1cccs1	·	-3	-21	32*	-6
O=C(Cc1ccccc1[N+](=O)[O-])NC1CCN(Cc2ccccc2)CC1	1	-2	-5	-29	48*
O=C(CSc1nnc(NC(=O)c2ccccc2F)s1)Nc1ccccc1F	0	0	5	-9	36*
COc1ccccc1CO/N=C/NC(=O)c1c(OC)ccnc1Oc1ccc(F)cc1	1	-2	-3	13	37*
CC(C)c1ccccc1OCCCN1CCCC1	0	5	-7	-14	65*
COc1ccc(-c2cc3ccccc3n2CC(O)CNCCO)cc1 (stereo not given)	·	-2	-17	·	·
Nc1ccc(O)cc1C(=O)OCC(=O)c1ccc(C2CCCCC2)cc1	0	13	77*	-4	-7
CCCCNC(=O)NS(=O)(=O)c1ccc(C)cc1	1	-4	-6	20	33*
COc1cccc(CNC(=O)CSC2=Nc3ccccc3C3=NC(C)C(=O)N23)c1OC (stereo not given)	-4	·	·	7	·
SMILES	D2 ag-1	D2 ag-2	D2 PAM-1	D2 PAM-2	D2 antagonist
COc1ccc(NC(=O)CC2SC(=O)NC2=O)cc1 (stereo not given)	0	-8	-18	36*	-12
COc1cccc(CNC(=O)CC(c2ccc(C)cc2)N2Cc3ccccc3C2=O)c1 (stereo not given)	0	·	·	-8	·
COc1ccc(-c2onc3ccc(Br)cc23)cc1	1	?	100*	4	-1
Cc1csc2nc(CCNS(=O)(=O)c3ccccc3)cn12	1	·	·	9	·
CC(C)c1ccc(N2C(=O)/C(=C/N(C)C)SC2=S)cc1	30*	-5	-23	-3	12
O=S(=O)(Nc1ccc(F)c(Cl)c1)c1ccc(Br)s1	3	·	·	2	·
CN(CC(=O)Nc1cccc(F)c1)CC(=O)Nc1cccc(S(=O)(=O)N2CCCCCC2)c1	0	-3	-12	-5	-12
CC[C@H](C)[C@H](NC(=O)CNC(=O)COc1cc2c(c3oc(=O)cc(C)c13)CCC(C)(C)O2)C(=O)O	0	2	1	-14	-21
Clc1ccc(-c2nnc(SCc3nc(-c4ccccc4)no3)o2)cc1	0	-5	-3	-8	41*
COc1ccc(N(C(=O)CNC(=O)c2cccs2)C(C(=O)NCC2CCCO2)c2ccccc2)cc1 (stereo not given)	0	4	-2	-16	80*
O=C(c1cc(F)ccc1F)C1CCCN(C(=O)CCc2cnccn2)C1 (stereo not given)	-2	2	-6	-4	38*
Cc1ccc(CNC(=O)CCn2cc(-c3ccc(F)cc3)nc2-c2ccncc2)cc1	-1	-3	-16	-13	-7
CCCOc1ccc(C2CC(=O)Nc3c2c(C)nn3-c2nncc(-c3cccc(OC)c3)n2)cc1OC (stereo not given)	-1	·	·	-9	·
O=C1CC(c2cccs2)CC2=C1C(c1ccccc1)n1ncnc1N2 (stereo not given)	0	0	-5	-6	21
O=C(NNC(=S)NC(=O)c1cccnc1)c1ccc(Cl)cc1	·	-3	-10	·	·
CCCc1cc(N2CCCC(C(=O)NCc3ccc4c(c3)OCO4)C2)n2ncnc2n1 (stereo not given)	-1	4	6	36*	4
Cc1nn(C)c(Sc2ccccc2N)c1[N+](=O)[O-]	0	45*	1	1	-9
O=C1c2oc3ccccc3c(=O)c2C(c2cccnc2)N1CCCN1CCOCC1 (stereo not given)	0	-3	-12	2	35*
COc1ccc2nc3oc(C(=O)NCc4ccccc4OC)cc3cc2c1	0	·	·	-3	·
Cc1ccc(C(=O)NCCc2nnc3ccc(SCC(=O)Nc4ccccc4C)nn23)cc1	0	0	-6	3	41*
O=C(COc1ccccc1F)NC1CCN(Cc2ccccc2)CC1	0	-3	-25	-15	48*
COc1ccccc1NC(=O)Nc1nc(C(C)(C)C)cs1	0	-3	-26	-18	35*
CCC(C)NC(=O)C1=CC(c2ccc3c(c2)OCO3)=NS(=O)(=O)N1C (stereo not given)	10	·	·	4	·
Cc1cc(C)c(OCCCCN(C)Cc2ccccc2)c(C)c1	-1	-4	-83	-25	33*
OCC1(CCOc2ccccc2)CCN(Cc2ccc3cccc(F)c3n2)CC1	0	-4	-14	2	0
